From PubChem BioAssay (EPA / NIEHS)
Activity calls are given as the source filed them. The calls were made as follows: active = hit-call score of the fitted dose curve at least 0.9, where 1 is the maximum; inactive = score below 0.9.

How the values were obtained:
Conditions in all cases: mRNA level, 48 h; actives raise or lower the signal
[1] = read-out: Lipase C (LIPC), LIPC (gene 3990); experiment: LTEA_HepaRG_LIPC: Life Technologies and Expression Analysis (LTEA) Assay for Lipase C (LIPC) using HepaRG (AID 2283514)
Summary of the method: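 In this multiplexed gene-expression screen, human HepaRG cultures received test chemicals for 48 h across eight concentrations with 100 uM highest, in duplicate. Values reflect LIPC mRNA induction or suppression versus DMSO vehicle, from normalized qRT-PCR.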

[2] = read-out: Lipoprotein lipase (LPL), LPL (gene 4023); experiment: LTEA_HepaRG_LPL: Life Technologies and Expression Analysis (LTEA) Assay for Lipoprotein lipase (LPL) using HepaRG (AID 2283515)
Summary of the method: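 Concentration-response testing used half-log steps from 100 uM in 0.5% DMSO on human HepaRG cells, 48 h, duplicate wells. Phenobarbital 1 mM served as induction control; LPL mRNA was normalized to ACTB, GAPDH, POLR2A.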

[3] = read-out: MicroRNA 122 (MIR122), gene 406906; experiment: LTEA_HepaRG_MIR122: Life Technologies and Expression Analysis (LTEA) Assay for MicroRNA 122 (MIR122) using HepaRG (AID 2283516); also: the transcript read is the microRNA miR-122
Summary of the method: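 Human liver HepaRG cultures receive test chemicals for 48 h at eight half-log concentrations from 100 uM. Expression is quantified by qRT-PCR with ACTB/GAPDH/POLR2A normalization and fitted bidirectionally against 0.5% DMSO.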

[4] = read-out: matrix metalloproteinase-10 (MMP10), MMP10 (gene 4319); experiment: LTEA_HepaRG_MMP10: Life Technologies and Expression Analysis (LTEA) Assay for matrix metalloproteinase-10 (MMP10) using HepaRG (AID 2283517)
Summary of the method: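 In differentiated HepaRG cultures kept in 0.5% DMSO, test chemicals act for 48 h over an eight-point range with a top dose of 100 uM. Expression is then quantified by TaqMan RT-PCR against ACTB, GAPDH and POLR2A.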

MYC, MYC (gene 4609) = experiment: LTEA_HepaRG_MYC: Life Technologies and Expression Analysis (LTEA) Assay for MYC using HepaRG (AID 2283518)
Summary of the method: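 Cells are thawed, plated and cultured 48 h, then treated for 48 h with test chemicals (eight half-log concentrations from 100 uM, 0.5% DMSO vehicle). RNA is isolated and MYC expression quantified by qRT-PCR against three housekeeping genes.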

[5] = read-out: matrix metalloproteinase-3 (MMP3), MMP3 (gene 4314); experiment: LTEA_HepaRG_MMP3: Life Technologies and Expression Analysis (LTEA) Assay for matrix metalloproteinase-3 (MMP3) using HepaRG (AID 2283519)
Summary of the method: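 Human liver HepaRG cultures received chemicals (top concentration 100 uM, 0.5% DMSO) for 48 h in duplicate. MMP3 mRNA induction or loss was then assessed via TaqMan qRT-PCR with housekeeping-gene normalisation.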

[6] = read-out: Paternally Expressed 10 (PEG10), PEG10 (gene 23089); experiment: LTEA_HepaRG_PEG10: Life Technologies and Expression Analysis (LTEA) Assay for Paternally Expressed 10 (PEG10) using HepaRG (AID 2283520);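 as to AC50: PEG10 transcript by qRT-PCR normalised to ACTB GAPDH and POLR2A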
Summary of the method: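 Human HepaRG cultures are dosed for 48 h across an eight-point half-log series starting at 100 uM, with 0.5% DMSO as vehicle and baseline. Gain or loss of PEG10 transcript is measured by qRT-PCR and fitted in both directions.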

[7] = read-out: Nuclear factor NF-kappa-B p105 subunit (Homo sapiens) (UniProt P19838); experiment: LTEA_HepaRG_NFKB1: Life Technologies and Expression Analysis (LTEA) Assay for Nuclear Factor Kappa B Subunit 1 (NFKB1) using HepaRG (AID 2283521)
Summary of the method: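 Differentiated human HepaRG cells in serum-free induction medium with 0.5% DMSO were exposed for 48 h to eight half-log concentrations, top 100 uM, in duplicate. NFKB1 mRNA measured by Fluidigm TaqMan qRT-PCR, normalised to ACTB, GAPDH and POLR2A; bidirectional fit versus DMSO.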

[8] = read-out: Protein phosphatase 2A (PPP2R4), PTPA (gene 5524); experiment: LTEA_HepaRG_PPP2R4: Life Technologies and Expression Analysis (LTEA) Assay for Protein phosphatase 2A (PPP2R4) using HepaRG (AID 2283522)
Summary of the method: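 Cells were plated, cultured 48 h, switched to serum-free induction medium, then dosed for 48 h (8 points, max 100 uM, 0.5% DMSO). RNA was isolated and PPP2R4 expression measured by TaqMan qRT-PCR.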

[9] = read-out: Phosphatase and tensin (PTEN), PTEN (gene 5728); experiment: LTEA_HepaRG_PTEN: Life Technologies and Expression Analysis (LTEA) Assay for Phosphatase and tensin (PTEN) using HepaRG (AID 2283523)
Summary of the method: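 Expression of PTEN is quantified in the human liver line HepaRG following two days of dosing (top concentration 100 uM, half-log dilutions, 0.5% DMSO). Values derive from bidirectional curve fitting relative to DMSO controls.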

[10] = read-out: solute carrier (SLC22A1), SLC22A1 (gene 6580); experiment: LTEA_HepaRG_SLC22A1: Life Technologies and Expression Analysis (LTEA) Assay for solute carrier (SLC22A1) using HepaRG (AID 2283524);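 as to AC50: TaqMan qRT-PCR normalized to ACTB GAPDH and POLR2A housekeeping genes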
Summary of the method: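 Transcript induction or suppression of SLC22A1 in human HepaRG cultures is scored after 48 h chemical treatment, with DMSO (0.5%) as baseline for bidirectional fitting. Concentrations span eight half-log points topping at 100 uM.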

[11] = read-out: Pyruvate Dehydrogenase Kinase 4 (PDK4), PDK4 (gene 5166); experiment: LTEA_HepaRG_PDK4: Life Technologies and Expression Analysis (LTEA) Assay for Pyruvate Dehydrogenase Kinase 4 (PDK4) using HepaRG (AID 2283525)
Summary of the method: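 Eight-point, half-log concentration series (max 100 uM, 0.5% DMSO) applied to differentiated HepaRG cells for 48 h in duplicate. Endpoint: PDK4 mRNA induction or repression by qRT-PCR against DMSO baseline.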

[12] = read-out: NAD(P)H dehydrogenase [quinone] 1 (NQO1), NQO1 (gene 1728); experiment: LTEA_HepaRG_NQO1: Life Technologies and Expression Analysis (LTEA) Assay for NAD(P)H dehydrogenase [quinone] 1 (NQO1) using HepaRG (AID 2283526)
Summary of the method: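 Transcript induction or suppression is quantified by qRT-PCR in human HepaRG liver cells dosed for 48 hours. Eight half-log concentrations topping at 100 uM are used, with 0.5% DMSO as vehicle and baseline.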

[13] = read-out: Nuclear factor erythroid 2-related factor 2 (Homo sapiens) (UniProt Q16236); experiment: LTEA_HepaRG_NFE2L2: Life Technologies and Expression Analysis (LTEA) Assay for Nuclear factor erythroid 2-related factor 2 (NFE2L2) Transcription Factor using HepaRG (AID 2283527)
Summary of the method: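 Human liver HepaRG line treated in duplicate for 48 h with an eight-point series topping at 100 uM. Gene expression of NFE2L2 by qRT-PCR, bidirectionally fitted against the vehicle control.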

[14] = read-out: Signal transducer and activator of transcription 3 (Homo sapiens) (UniProt P40763); experiment: LTEA_HepaRG_STAT3: Life Technologies and Expression Analysis (LTEA) Assay for Signal transducer and activator of transcription (STAT3) using HepaRG (AID 2283529)
Summary of the method: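 In this transcriptional endpoint, HepaRG cultures receive test chemicals at up to 100 uM for 48 h, tested in duplicate. STAT3 mRNA is normalized to ACTB, GAPDH and POLR2A.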

[15] = read-out: solute carrier (SLCO1B1), SLCO1B1 (gene 10599); experiment: LTEA_HepaRG_SLCO1B1: Life Technologies and Expression Analysis (LTEA) Assay for solute carrier (SLCO1B1) using HepaRG (AID 2283530)
Summary of the method: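 Gain or loss of SLCO1B1 mRNA is fitted against the 0.5% DMSO vehicle in human HepaRG liver cells treated 48 h at up to 100 uM in half-log steps. Expression comes from qRT-PCR normalized to endogenous controls.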

[16] = read-out: Transforming Growth Factor (TGFA), TGFA (gene 7039); experiment: LTEA_HepaRG_TGFA: Life Technologies and Expression Analysis (LTEA) Assay for Transforming Growth Factor (TGFA) using HepaRG (AID 2283532)
Summary of the method: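 Gene expression of TGFA was quantified by qRT-PCR after human HepaRG cells were treated for 48 h with test chemicals (eight concentrations, highest 100 uM, 0.5% DMSO). Activity in either direction was fitted relative to DMSO.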

[17] = read-out: Transforming Growth Factor (TGFB1), TGFB1 (gene 7040); experiment: LTEA_HepaRG_TGFB1: Life Technologies and Expression Analysis (LTEA) Assay for Transforming Growth Factor (TGFB1) Transporter using HepaRG (AID 2283533)
Summary of the method: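 Expression change of TGFB1 in human HepaRG cells is measured after a 48 h chemical exposure, up to 100 uM in 0.5% DMSO vehicle. Curves are fitted in both directions relative to the DMSO baseline.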

TIMP1, TIMP1 (gene 7076) = experiment: LTEA_HepaRG_TIMP1: Life Technologies and Expression Analysis (LTEA) Assay for TIMP1 using HepaRG (AID 2283534)
Summary of the method: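 We dosed human liver HepaRG cultures for 48 hours with up to 100 uM test chemical and measured TIMP1 expression by qRT-PCR. Activity in either direction is fitted relative to the 0.5% DMSO vehicle.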

[18] = read-out: Tumor necrosis factor receptor 1 (TNFRSF1A), TNFRSF1A (gene 7132); experiment: LTEA_HepaRG_TNFRSF1A: Life Technologies and Expression Analysis (LTEA) Assay for Tumor necrosis factor receptor 1 (TNFRSF1A) using HepaRG (AID 2283535)
Summary of the method: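 Expression of TNFRSF1A in human HepaRG liver cells was measured by qRT-PCR 48 h after chemical dosing (maximum 100 uM). Bidirectional curve fitting used 0.5% DMSO as baseline.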

Measured: AC50

Sequence of Signal transducer and activator of transcription 3 (Homo sapiens) (P40763 whole entry, looked up): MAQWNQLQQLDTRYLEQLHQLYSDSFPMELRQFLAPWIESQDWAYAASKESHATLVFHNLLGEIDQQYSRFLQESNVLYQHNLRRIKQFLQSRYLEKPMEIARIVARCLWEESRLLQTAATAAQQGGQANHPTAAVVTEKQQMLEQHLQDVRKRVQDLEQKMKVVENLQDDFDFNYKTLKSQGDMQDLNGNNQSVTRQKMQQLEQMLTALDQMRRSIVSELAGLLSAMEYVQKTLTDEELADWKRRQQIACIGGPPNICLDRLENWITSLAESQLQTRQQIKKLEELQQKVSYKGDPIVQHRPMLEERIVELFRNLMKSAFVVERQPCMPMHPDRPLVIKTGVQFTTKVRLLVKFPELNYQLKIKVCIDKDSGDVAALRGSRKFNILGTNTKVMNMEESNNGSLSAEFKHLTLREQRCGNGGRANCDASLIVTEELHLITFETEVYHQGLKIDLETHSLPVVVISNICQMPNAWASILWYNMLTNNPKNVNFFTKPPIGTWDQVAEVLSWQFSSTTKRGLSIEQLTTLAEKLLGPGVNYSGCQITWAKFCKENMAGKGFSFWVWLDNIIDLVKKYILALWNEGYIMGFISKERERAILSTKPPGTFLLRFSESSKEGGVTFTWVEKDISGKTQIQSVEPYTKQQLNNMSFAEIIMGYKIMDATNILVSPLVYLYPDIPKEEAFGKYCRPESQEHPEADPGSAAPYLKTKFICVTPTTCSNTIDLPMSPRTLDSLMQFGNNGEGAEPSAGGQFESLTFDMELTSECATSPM
Sequence of Nuclear factor erythroid 2-related factor 2 (Homo sapiens) (Q16236 whole entry, looked up): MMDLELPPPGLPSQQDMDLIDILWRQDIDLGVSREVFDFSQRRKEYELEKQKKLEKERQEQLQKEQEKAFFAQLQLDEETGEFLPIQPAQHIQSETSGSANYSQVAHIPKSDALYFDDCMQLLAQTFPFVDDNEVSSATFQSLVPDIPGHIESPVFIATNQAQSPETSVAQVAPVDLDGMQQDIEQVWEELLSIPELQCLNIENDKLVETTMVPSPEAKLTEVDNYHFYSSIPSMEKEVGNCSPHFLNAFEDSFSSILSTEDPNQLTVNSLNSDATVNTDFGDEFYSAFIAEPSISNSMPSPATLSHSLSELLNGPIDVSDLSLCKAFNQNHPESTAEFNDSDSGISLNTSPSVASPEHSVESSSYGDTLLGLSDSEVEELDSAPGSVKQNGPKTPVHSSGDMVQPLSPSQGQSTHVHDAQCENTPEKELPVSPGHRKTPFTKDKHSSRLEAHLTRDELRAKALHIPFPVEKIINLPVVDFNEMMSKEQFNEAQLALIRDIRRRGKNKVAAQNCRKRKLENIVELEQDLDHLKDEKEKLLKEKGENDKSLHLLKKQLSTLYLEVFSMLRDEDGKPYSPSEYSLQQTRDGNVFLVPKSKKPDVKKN
Sequence of Nuclear factor NF-kappa-B p105 subunit (Homo sapiens) (P19838 whole entry, looked up): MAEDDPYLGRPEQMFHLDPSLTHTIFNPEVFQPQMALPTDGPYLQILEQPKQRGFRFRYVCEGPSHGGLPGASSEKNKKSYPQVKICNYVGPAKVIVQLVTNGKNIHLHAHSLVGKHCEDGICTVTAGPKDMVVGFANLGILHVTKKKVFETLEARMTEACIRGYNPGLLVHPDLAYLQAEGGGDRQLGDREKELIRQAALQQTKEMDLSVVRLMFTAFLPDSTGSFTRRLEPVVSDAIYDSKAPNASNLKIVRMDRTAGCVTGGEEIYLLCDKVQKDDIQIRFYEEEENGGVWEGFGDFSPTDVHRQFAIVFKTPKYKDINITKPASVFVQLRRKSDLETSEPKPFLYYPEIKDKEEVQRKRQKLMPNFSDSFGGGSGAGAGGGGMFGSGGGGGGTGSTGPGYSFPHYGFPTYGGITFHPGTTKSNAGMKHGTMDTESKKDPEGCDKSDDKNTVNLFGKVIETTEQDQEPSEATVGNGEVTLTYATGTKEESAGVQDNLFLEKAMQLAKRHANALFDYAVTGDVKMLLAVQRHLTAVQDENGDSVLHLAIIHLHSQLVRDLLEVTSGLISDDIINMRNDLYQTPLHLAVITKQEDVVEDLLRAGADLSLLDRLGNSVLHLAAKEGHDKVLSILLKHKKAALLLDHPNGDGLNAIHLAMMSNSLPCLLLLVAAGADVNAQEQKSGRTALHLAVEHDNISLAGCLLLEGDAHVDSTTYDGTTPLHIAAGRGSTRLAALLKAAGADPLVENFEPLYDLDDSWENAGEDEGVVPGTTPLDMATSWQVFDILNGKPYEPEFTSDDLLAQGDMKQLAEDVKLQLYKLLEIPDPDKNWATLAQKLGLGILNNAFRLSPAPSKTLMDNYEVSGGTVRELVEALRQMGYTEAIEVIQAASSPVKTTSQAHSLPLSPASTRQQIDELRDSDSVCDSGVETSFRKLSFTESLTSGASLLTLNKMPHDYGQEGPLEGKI

CCCCCCCCc1ccc(O)cc1
active: [11] 69.3 µM
inactive: [1] | [2] | [3] | [4] | MYC, MYC (gene 4609) | [5] | [6] | [7] | [8] | [9] | [10] | [12] | [13] | [14] | [15] | [16] | [17] | TIMP1, TIMP1 (gene 7076) | [18]

CCN1CCC2(CC1)COc1cc3c(cc12)N(C(=O)c1ccc(-c2ccc(-c4nnc(C)o4)cc2C)cc1)CC3
active: [2] 32.7 µM | [4] 76.1 µM | [5] 46.8 µM | [6] 15.6 µM | [7] 46.8 µM | [8] 21.8 µM | [9] 22.7 µM | [10] 22.9 µM | [11] 28.4 µM | [14] 13.7 µM | [16] 83.8 µM | [17] 29 µM | [18] 21.6 µM
inactive: [1] | [3] | MYC, MYC (gene 4609) | [12] | [13] | [15] | TIMP1, TIMP1 (gene 7076)

C[C@@H]1C[C@@H]([C@H](O)CC2CC(=O)NC(=O)C2)C(=O)[C@@H](C)C1
active: [1] 20 µM | [2] 92.2 µM | [3] 10.6 µM | MYC, MYC (gene 4609) 13.9 µM | [5] 83.3 µM | [6] 2.39 µM | [7] 17.6 µM | [8] 0.636 µM | [9] 87.6 µM | [10] 8.29 µM | [11] 31.9 µM | [12] 29.3 µM | [13] 30.3 µM | [14] 15.6 µM | [15] 16.4 µM | [16] 31.1 µM | TIMP1, TIMP1 (gene 7076) 50 µM | [18] 80.6 µM
inactive: [4] | [17]

CC(C)(c1ccccc1)c1ccc(O)c(C(C)(C)c2ccccc2)c1
inactive: [2] | [4] | [5] | [6] | [7] | [8] | [9] | [11] | [12] | [14] | [16] | [17] | TIMP1, TIMP1 (gene 7076) | [18]
active: [1] 61.7 µM | [3] 78 µM | MYC, MYC (gene 4609) 50 µM | [10] 65.4 µM | [13] 50 µM | [15] 74.4 µM
